From PubChem BioAssay (Tox21)
Unmarked numbers belong to inactive results. Activity calls are given as the source filed them. The call rests on the fitted dose curve; in most records, active means well fitted curve in the direction sought with a large enough effect in the repeat runs; inconclusive means weak or mixed curves; inactive means flat fitted curve, though single readings scatter.

Assay: qHTS assay to test for compound auto fluorescence at 460 nm (blue) in HEK293 cells (AID 720678)
Conditions: blue autofluorescence 405/460 nm; series mostly up to 91.3 µM; fluorescence, % of triamterene: at the top concentration
Source text: National Center for Advancing Translational Sciences [NCATS]
NIH Chemical Genomics Center [NCGC]
U.S. Environmental Protection Agency [EPA]
National Institutes of Environmental Health Sciences [NIEHS]
National Toxicology Program [NTP]
U.S. Food and Drug Administration [FDA]
Compound auto fluorescence often interferes with screening of the compound library against various biological targets and signaling pathways. Some of these compounds may have fluorophoric properties. Such properties may interfere with the assay outputs resulting in false positives and/or negatives. To decrease such complications and ensure the compound activities are relevant in terms of biological response, the Tox21 10K compound library was screened for auto fluorescence.
From the fluorophores used as reporter signals in our screening assays, the auto fluorescence equivalencies of compounds against three fluorophores have been evaluated: Triamterene, Fluorescein and Rose Bengal sodium for blue, green and red fluorescence, respectively. The fluorescence intensities were measured using Excitation/Emission wavelengths at 405/460nm, 485/535nm and 540/590nm for blue, green and red labels, respectively. This assay includes the blue fluorescence data.
Tox21 Assay Protocol Summary:
2,000 HEK293 cells in 5 uL of culture medium containing 10% dialyzed FBS per well were dispensed into black wall/clear bottom 1536-well plates using a Multidrop Combi Dispenser (Thermo Scientific). The assay plates were incubated for 4-5 hr at 37C to allow cell attachment to the well bottom, followed by the transfer of 23 nL compound or DMSO vehicle by a pintool work station (Kalypsys, San Diego, CA). After the assay plates were incubated overnight at 37C and 5% CO2, fluorescence intensities in the assay plates were measured by an Envision (PerkinElmer, Shelton, CT) plate reader using three labels for measuring blue, green and red fluorescence at […] 460, 535 and 590nm respectively.
On the % scale 0 is the no-effect control and ±100 the full control effect.

Going from `CCCCCCCCCOCC1CO1` (stereo not given) to `C[CH2][Ge]([Cl])([CH2]C)[CH2]C`, the “fluorescence, % of triamterene” value falls from 0.107% [at 95.7 µM] to -0.0545% [at 95.7 µM].

First: O=S(=O)(O)CCO
Second: Cc1ccccc1C
The “fluorescence, % of triamterene” value of the first is higher: 0.0083% [at 95.7 µM] for the first, -0.169% [at 95.7 µM] for the second.

Compared with `CC(C)COC(=O)COc1ccc(Cl)cc1Cl`, `CCOc1ccc(NC(=O)OC(C)C)cc1OCC` is higher in “fluorescence, % of triamterene” value: -0.111% for the first, 0.242% for the second.

First: CN(C)CCOCCN(C)CCO
Second: N#CCCOCCOCCC#N
The “fluorescence, % of triamterene” value of the first is higher: 0.139% for the first, 0.0026% for the second.

First: CC(C)CCC(=O)CCC(C)C
Second: CCOC(=O)CC#N
The “fluorescence, % of triamterene” value of the first is lower: -0.0904% for the first, 0.114% for the second.

First: CCC(C)(C)C1CCC(=O)CC1
Second: CC(=O)c1ccc2c(c1)CCCC2
The “fluorescence, % of triamterene” value of the first is lower: -0.0057% for the first, 0.0065% for the second.

Going from `CCN(CCC#N)c1ccccc1` to `COC(OC)C(C)c1ccccc1` (stereo not given), the “fluorescence, % of triamterene” value rises from -0.0019% to 0.0084%.

Compared with `CCCCCCCCCCCCOC(C)=O`, `CO[Si](CCCS)(OC)OC` is higher in “fluorescence, % of triamterene” value: 0.0381% for the first, 0.188% for the second.

Going from `COc1cc([N+](=O)[O-])ccc1N` to `Cc1cccc(C(=O)O)c1[N+](=O)[O-]`, the “fluorescence, % of triamterene” value rises from -0.554% to 0.146%.

Compared with `Cc1nc2ccccc2c(=O)o1`, `CNC(=O)C(c1ccccc1)c1ccccc1` is lower in “fluorescence, % of triamterene” value: 0.214% for the first, 0.12% for the second.

Going from `O=[Si]=O` to `FC(F)(F)/C(=N\OCC1OCCO1)c1ccc(Cl)cc1`, the “fluorescence, % of triamterene” value falls from 0.158% to 0.109%.

Compared with `CCN1CN(CC)CN(CC)C1`, `CCC(C)N` (stereo not given) is lower in “fluorescence, % of triamterene” value: 0.0552% for the first, -0.0261% for the second.

In the case of `C[C@H](CCC(=O)O)[C@H]1CC[C@H]2[C@@H]3[C@H](O)C[C@@H]4C[C@H](O)CC[C@]4(C)[C@H]3C[C@H](O)[C@]12C`, the outcome is reported as “inactive”.
In the case of `CCCCCCCC/C=C\CCCCCCCC(=O)OC[C@@H](O)[C@H]1OC[C@H](O)[C@H]1O`, the outcome is reported as “inactive”.
For `F[Si-2](F)(F)(F)(F)F`, the outcome was “inactive”.
For `O=C(O)/C=C/c1ccccc1`, the outcome was “inactive”.

Molecule `C=CCCCCCCCCCCC` has a fluorescence, % of triamterene of -0.171% [at 3.72 µM].

Compared with `O=C(O)C(=O)Nc1cccc(-c2nn[nH]n2)c1`, `CCNC(=O)/C=C/c1cccc(Br)c1` is higher in “fluorescence, % of triamterene” value: 0.0359% [at 46 µM] for the first, 0.0559% [at 46 µM] for the second.

First: CC(=O)N(CC(O)CO)c1c(I)c(C(=O)NCC(O)CO)c(I)c(C(=O)NCC(O)CO)c1I (stereo not given)
Second: CC(C)(CO)[C@@H](O)C(=O)NCCCO
The “fluorescence, % of triamterene” value of the first is higher: 0.138% [at 46 µM] for the first, -0.0837% [at 46 µM] for the second.

Compared with `Cc1ccccc1N1CCN(CCc2nnc3n2CCCC3)CC1`, `Cc1ccc2c(c1)c1c3n2CCNC3CCC1` (stereo not given) is lower in “fluorescence, % of triamterene” value: -0.118% [at 46 µM] for the first, -0.143% [at 46 µM] for the second.

Going from `O=C(O)Cc1cccc(-c2cc(CCCCCCc3ccc(O[C@H]4O[C@H](CO)[C@@H](O)[C@H](O)[C@@H]4O)c(-c4cccc(CC(=O)O)c4)c3)ccc2O[C@H]2O[C@H](CO)[C@@H](O)[C@H](O)[C@@H]2O)c1` to `COc1ccc(/C=N/NC(=O)c2ccncc2)cc1OC`, the “fluorescence, % of triamterene” value rises from 0.0225% [at 46 µM] to 0.133% [at 46 µM].

Compared with `CO/N=C(/C(=O)N[C@@H]1C(=O)N2C(C(=O)O)=C(Cn3nnc(C)n3)CS[C@H]12)c1csc(N)n1`, `Nc1c(NC/C=C\COc2cc(CN3CCCCC3)ccn2)c(=O)c1=O` is higher in “fluorescence, % of triamterene” value: -0.06% [at 46 µM] for the first, -0.0129% [at 46 µM] for the second.

For `CCS(=O)(=O)CCn1c([N+](=O)[O-])cnc1C`, the fluorescence, % of triamterene was -0.271% [at 18.6 µM].
